These results are taken from PubChem BioAssay.

A short description of test [1]: rapamycin-like changes in RPL19A-GFP expression – cell-based, S. cerevisiae, multiplex flow cytometry, primary screen (AID 1862; in the data active = percent of DMSO control GFP below about 86%;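 note: lower values mimic rapamycin by blocking the RPL19A rise seen in DMSO cells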). Conditions: S. cerevisiae RPL19A-GFP strain, flow cytometry fluorescence, 3 h; at 10 µM; stronger effect = lower value. (A flow cytometer gives signals particle by particle.)
Test [2] can be described thus: TOR pathway GLN3 branch reporter MEP2-GFP changes – S. cerevisiae, multiplex flow cytometry, primary screen (AID 1867;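 active = GFP response, as percent of the DMSO control, above the screen-wide mean plus 3 SD, about 139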;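 note: median GFP channel fluorescence of barcode-gated MEP2-GFP cells measured by flow cytometry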). As to conditions: S. cerevisiae MEP2-GFP strain, 3 h, at 10 µM, stronger effect = higher value, 100% means same as DMSO wells.
Test [3] can be described thus: TOR pathway RTG branch CIT2 reporter changes – S. cerevisiae, GFP fusion, multiplex flow cytometry, primary screen (AID 1870;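 active = percent response above a set limit, the screen-wide mean plus 3 SD, cut at about 130% in these data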;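 note: barcoded CIT2-GFP strain pooled with four other GFP strains with rapamycin as positive control; median GFP fluorescence per well over plate mean of DMSO wells so 100% = DMSO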). As to conditions: S. cerevisiae CIT2-GFP expression, 3 h, at 10 µM, stronger effect = higher value.
Test [4] in a line: TOR pathway LAP4-GFP level changes – S. cerevisiae, multiplex flow cytometry, primary screen (AID 1873;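 active = GFP signal, as percent of the solvent control, above the screen mean plus 3 SD, about 149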). Conditions: S. cerevisiae LAP4-GFP expression, 3 h, at 10 µM, stronger effect = higher value.
The nature of test [5]: yeast AGP1-GFP level changes, GLN3 branch – cell-based, multiplex flow cytometry, S. cerevisiae, primary screen (AID 1887;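 active = GFP signal above the screen-wide mean plus 3 SD, that is over about 124.5% of the solvent control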;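 note: AGP1-GFP fusion strain of S. cerevisiae within a five-strain barcoded multiplex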). As to conditions: 3 h, at 10 µM, stronger effect = higher value.
Test [6] in a line: reduced mouse 2C T cell binding to pMHC/ICAM-1 vesicles – MLPCN validation set, flow cytometry, LFA-1/ICAM-1 modulator project, pilot screen (AID 2523;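 active = response below a set limit, under 55% cells CD8-positive and vesicle-bound, and CD8 cells' 90th-percentile brightness under 279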;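 for vesicle binding response: mean PE anti-B7-1 fluorescence of CD8+ cells relative to row control; 100% = QL9-loaded vesicles with DMSO vehicle in the same plate row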). As to conditions: 2C mouse CD8+ T cells, at 7 µM, stronger effect = lower value; double positive events: measured here: CD8+/vesicle+ event percentage.
Test [7] addresses Integrin beta-1 (Homo sapiens) + Integrin alpha-4 (Homo sapiens) (UniProt P13612+P05556). The test is described as follows: alpha4beta1 integrin LIBS antibody binding reduction – U937 cells, HUTS-21 mAb, flow cytometry, validation set, VLA-4 allosteric modulator project, pilot screen (AID 2674;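 active = inhibition above 50%, about 3 SD of the validation set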;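 note: antibody binding induced by the VLA-4 ligand LDV present at three times its Kd; 0% = LDV ligand with antibody and no compound and 100% = antibody without LDV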). As to conditions: HUTS-21 LIBS mAb binding, at 6.7 µM, stronger effect = higher value, binding induced by LDV ligand.

Test [8] is described as follows: calorie-restriction mimetic ROS inhibitors, yeast – validation compound set, pilot screen (AID 2706;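 active = superoxide response below 65% of plate, a cut near 3 SD across the whole screen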;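 note: yeast exposed to compound for one week at 30 degrees C before staining; 100% = mean of all compound wells on the same plate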). Conditions: S. cerevisiae aging, superoxide DHE fluorescence; at 10 µM, stronger effect = lower value.
The target of test [9] is Beta-adrenergic receptor kinase 1 (Homo sapiens) (UniProt P25098). Kind of test: GRK2 binders displacing RNA aptamer, biochemical, validation, human GRK2, bead flow cytometry (AID 488806;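 active = aptamer binding inhibition above 30%, about 3 SD of noise from non-fluorescent compounds; inactive = inhibition at or below 30%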). As to conditions: bead-bound GRK2, FAM-aptamer displacement, at 10 µM, stronger effect = higher value.
In test [10] the target is AP-2 complex subunit beta (Homo sapiens) (UniProt P63010). Kind of test: beta-arrestin/AP2 interaction blockers – biochemical, validation set, GST-AP2 beads, flow cytometry, pilot screen (AID 504541;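 active = inhibition above 54%, about 3 SD of non-fluorescent compounds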;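 note: AP2 carries R879A mutation and is captured from E. coli lysate; bead-bound FITC arrestin peptide fluorescence measuring arrestin peptide binding to AP2; 0% = DMSO wells and 100% = excess unlabeled arrestin peptide control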). Conditions: FITC arrestin peptide, at 10 µM, stronger effect = higher value, AP2 beta2 appendage fragment, R879A mutant.
Test [11] can be described thus: cytosolic pH regulators acting via V-ATPase – S. cerevisiae, pHLuorin, HTS validation (AID 504600; in the data active = response above about 15%;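 note: plate controls were DMSO for no effect and reference compound for full effect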). As to conditions: V-ATPase proton transport, at 10 µM, stronger effect = higher value.
The test system of test [12] is anti-desmoglein-3 scFv antibody binding to human DSG3. The test is described as follows: blockers of pathogenic pemphigus antibody–desmoglein-3 binding – biochemical, validation compound set, bead-based, flow cytometry, pilot screen (AID 588368).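 Note: signal is the median channel fluorescence of bead-bound GFP antibody.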 Conditions: Protein G beads, DSG3-Fc, scFv-GFP binding, at 10 µM, stronger effect = lower value.
The nature of test [13]: Nile Red efflux blockade in pump-expressing yeast – validation compound set, multiplex, phenotypic, pilot screen (AID 588506;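 active = efflux inhibition above 0.42, the validation set average plus 4 SD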;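 note: Nile Red retained in cells so higher fluorescence means more efflux inhibition; 0 = negative control wells and 1 = enniatin B 25 µM full block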). Conditions: S. cerevisiae pump-expressing triplex, Nile Red efflux flow cytometry; at 10 µM; stronger effect = higher value; the pumps come from Candida albicans.
In test [14] the target is ATP-binding cassette sub-family B member 6 (Homo sapiens) (UniProt Q9NP58). Kind of test: blockers of ABCB6-driven porphyrin uptake – K562-ABCB6 cells, flow cytometry, validation set, pilot screen (AID 588550;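 active = inhibition above the screen-wide mean plus 3 SD, about 51%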;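 note: 0% = DMSO wells and 100% = benzethonium chloride 70 µM positive control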). As to conditions: K562-ABCB6 porphyrin accumulation, 1 h, at 10 µM, stronger effect = higher value.
A short description of test [15]: AML differentiation inducers, ER-HoxA9 marrow cells – cell-based, GFP/MAC1 double positive, flow cytometry, validation set, primary screen (AID 588685;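 active = differentiation response of at least 50%, scaled between solvent and reference control, from cells with both markers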;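 note: compound exposure lasts four days before antibody staining and flow analysis; 0% = DMSO wells and 100% = 5 µM fulvestrant positive control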). As to conditions: stronger effect = higher value, normalized: vehicle 0, fulvestrant 100.

Results filed as inconclusive are left out. Calls of active or inactive are those of the source.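 Rule for the calls, unless noted: active = binding below the plate cutoff, the plate median minus 3 SD, with a reading above zero; inconclusive = below the plate cutoff but reading exactly zero; inactive = the rest.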

Sequence of AP-2 complex subunit beta (Homo sapiens) (P63010 whole entry, looked up, the tested form may be a part, one chain of several): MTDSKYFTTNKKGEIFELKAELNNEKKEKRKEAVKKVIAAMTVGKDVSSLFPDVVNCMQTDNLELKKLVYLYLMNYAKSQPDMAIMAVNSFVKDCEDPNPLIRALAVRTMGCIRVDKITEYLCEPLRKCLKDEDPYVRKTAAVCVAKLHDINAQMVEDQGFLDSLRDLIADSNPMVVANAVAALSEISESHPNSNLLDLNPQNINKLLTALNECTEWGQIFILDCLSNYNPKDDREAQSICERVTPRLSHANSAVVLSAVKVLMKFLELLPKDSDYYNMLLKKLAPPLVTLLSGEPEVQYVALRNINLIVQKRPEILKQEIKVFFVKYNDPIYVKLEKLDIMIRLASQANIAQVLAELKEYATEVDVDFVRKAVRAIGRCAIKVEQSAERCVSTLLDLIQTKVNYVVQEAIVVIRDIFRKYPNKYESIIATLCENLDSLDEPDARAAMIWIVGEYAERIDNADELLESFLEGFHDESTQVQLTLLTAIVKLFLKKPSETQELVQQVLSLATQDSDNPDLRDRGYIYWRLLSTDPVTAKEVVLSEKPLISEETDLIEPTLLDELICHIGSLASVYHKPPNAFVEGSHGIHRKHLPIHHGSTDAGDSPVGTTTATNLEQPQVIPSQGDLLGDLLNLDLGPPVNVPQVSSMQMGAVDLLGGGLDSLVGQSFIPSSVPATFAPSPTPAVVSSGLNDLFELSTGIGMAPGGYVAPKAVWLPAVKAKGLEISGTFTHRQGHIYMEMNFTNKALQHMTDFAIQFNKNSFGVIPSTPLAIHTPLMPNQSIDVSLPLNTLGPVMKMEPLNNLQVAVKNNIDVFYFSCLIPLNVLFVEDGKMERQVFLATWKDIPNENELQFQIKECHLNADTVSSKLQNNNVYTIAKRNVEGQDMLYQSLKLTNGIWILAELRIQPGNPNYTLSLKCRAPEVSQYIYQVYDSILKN
Sequence of Integrin beta-1 (Homo sapiens) + Integrin alpha-4 (Homo sapiens) (P05556 whole entry, looked up): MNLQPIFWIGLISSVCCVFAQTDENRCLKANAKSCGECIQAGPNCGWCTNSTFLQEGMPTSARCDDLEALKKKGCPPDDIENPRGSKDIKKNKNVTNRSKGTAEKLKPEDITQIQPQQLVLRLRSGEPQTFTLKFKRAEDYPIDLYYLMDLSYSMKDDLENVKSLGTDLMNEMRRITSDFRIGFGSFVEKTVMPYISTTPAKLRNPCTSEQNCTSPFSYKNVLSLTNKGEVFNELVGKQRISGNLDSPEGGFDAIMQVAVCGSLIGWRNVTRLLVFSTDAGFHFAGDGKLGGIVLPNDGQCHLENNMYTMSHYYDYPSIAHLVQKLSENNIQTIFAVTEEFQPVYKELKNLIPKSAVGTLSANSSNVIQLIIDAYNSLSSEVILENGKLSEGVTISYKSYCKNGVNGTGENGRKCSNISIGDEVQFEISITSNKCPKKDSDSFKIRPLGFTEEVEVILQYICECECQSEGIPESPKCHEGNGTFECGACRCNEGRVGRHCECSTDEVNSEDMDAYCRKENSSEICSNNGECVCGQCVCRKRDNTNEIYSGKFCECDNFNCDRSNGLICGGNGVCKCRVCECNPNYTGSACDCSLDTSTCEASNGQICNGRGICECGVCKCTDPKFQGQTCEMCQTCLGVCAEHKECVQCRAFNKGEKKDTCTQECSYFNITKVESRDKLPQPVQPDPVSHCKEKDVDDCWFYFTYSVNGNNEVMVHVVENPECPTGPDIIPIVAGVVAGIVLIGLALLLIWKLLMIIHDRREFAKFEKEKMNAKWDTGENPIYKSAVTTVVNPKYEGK
Sequence of Integrin beta-1 (Homo sapiens) + Integrin alpha-4 (Homo sapiens) (P13612 whole entry, looked up): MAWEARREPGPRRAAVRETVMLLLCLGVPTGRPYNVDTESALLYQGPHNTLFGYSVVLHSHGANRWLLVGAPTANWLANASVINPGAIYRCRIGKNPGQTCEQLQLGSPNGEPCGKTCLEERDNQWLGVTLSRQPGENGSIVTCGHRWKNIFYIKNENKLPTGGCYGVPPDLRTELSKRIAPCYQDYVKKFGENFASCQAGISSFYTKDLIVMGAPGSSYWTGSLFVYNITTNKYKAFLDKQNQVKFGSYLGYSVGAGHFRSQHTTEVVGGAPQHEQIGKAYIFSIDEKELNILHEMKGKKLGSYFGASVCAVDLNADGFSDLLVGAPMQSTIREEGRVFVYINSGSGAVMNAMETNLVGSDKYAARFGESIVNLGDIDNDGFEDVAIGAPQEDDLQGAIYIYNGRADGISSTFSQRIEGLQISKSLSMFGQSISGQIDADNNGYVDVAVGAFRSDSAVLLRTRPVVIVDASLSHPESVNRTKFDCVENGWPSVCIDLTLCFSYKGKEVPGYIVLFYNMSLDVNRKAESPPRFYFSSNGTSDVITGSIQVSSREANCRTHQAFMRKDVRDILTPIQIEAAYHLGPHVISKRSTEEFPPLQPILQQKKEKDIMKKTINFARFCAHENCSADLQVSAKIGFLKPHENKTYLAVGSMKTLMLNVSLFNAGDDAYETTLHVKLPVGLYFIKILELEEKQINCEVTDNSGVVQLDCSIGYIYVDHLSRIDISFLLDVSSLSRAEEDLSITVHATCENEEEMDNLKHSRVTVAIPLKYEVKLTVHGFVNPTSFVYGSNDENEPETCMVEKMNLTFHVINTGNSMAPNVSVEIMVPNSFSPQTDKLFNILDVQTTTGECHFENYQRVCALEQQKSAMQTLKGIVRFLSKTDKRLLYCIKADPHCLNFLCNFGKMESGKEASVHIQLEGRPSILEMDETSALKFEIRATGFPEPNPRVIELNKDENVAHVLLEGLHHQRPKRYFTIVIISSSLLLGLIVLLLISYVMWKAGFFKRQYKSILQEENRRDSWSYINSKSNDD
Sequence of Beta-adrenergic receptor kinase 1 (Homo sapiens) (P25098 whole entry, looked up): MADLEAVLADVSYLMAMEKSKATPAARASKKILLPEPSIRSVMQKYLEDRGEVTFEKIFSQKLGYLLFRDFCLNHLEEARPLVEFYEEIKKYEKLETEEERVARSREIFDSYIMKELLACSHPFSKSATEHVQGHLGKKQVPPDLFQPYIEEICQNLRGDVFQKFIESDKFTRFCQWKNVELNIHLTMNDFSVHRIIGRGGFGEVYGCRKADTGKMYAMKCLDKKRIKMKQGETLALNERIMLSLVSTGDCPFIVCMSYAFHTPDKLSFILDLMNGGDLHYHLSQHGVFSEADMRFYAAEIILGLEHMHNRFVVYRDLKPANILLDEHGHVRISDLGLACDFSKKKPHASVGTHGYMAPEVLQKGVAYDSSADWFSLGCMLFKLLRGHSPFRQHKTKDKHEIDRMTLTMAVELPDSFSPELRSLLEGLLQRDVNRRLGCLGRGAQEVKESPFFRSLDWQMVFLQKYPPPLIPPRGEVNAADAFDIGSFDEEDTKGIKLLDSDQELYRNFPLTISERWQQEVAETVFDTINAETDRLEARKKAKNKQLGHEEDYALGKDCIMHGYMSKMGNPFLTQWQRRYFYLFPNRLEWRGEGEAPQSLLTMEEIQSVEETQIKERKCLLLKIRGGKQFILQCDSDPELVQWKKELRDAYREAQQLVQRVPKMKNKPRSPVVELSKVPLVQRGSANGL
Sequence of ATP-binding cassette sub-family B member 6 (Homo sapiens) (Q9NP58 whole entry, looked up): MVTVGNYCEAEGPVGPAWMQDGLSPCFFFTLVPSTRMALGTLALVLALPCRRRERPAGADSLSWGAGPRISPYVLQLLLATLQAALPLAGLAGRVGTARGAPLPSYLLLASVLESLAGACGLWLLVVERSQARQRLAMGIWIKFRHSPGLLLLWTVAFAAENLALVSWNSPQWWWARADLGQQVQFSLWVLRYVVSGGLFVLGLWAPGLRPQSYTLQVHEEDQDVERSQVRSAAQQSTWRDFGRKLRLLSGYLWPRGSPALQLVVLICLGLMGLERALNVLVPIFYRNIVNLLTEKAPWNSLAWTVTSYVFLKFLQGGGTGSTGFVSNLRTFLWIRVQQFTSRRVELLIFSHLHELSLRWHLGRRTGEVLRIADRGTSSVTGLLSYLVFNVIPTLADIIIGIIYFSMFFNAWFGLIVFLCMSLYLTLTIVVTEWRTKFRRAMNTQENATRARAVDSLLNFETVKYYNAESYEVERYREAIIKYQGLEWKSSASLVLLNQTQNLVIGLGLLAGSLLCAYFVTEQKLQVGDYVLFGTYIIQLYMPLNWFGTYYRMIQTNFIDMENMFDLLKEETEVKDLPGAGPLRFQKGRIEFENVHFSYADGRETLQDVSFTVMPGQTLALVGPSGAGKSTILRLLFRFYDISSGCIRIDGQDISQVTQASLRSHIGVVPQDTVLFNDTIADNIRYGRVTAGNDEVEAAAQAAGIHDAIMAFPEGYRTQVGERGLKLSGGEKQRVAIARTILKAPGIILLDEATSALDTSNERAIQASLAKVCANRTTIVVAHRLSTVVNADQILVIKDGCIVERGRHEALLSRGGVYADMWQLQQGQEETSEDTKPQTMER

`O=S(=O)(NCCCCCNS(=O)(=O)c1ccccc1)c1ccccc1`: in test [1], the percent of DMSO control GFP is 104% (inactive). Moreover, the GFP response vs DMSO in [2] is 105% (inactive); in test [4], 92.3% (inactive). For the same compound, in test [3], the percent response of DMSO control is 95.9% (inactive). Moreover, the GFP response, % of DMSO in [5] is 92.8% (inactive). The same compound displayed a double positive events in [6] of 57.2%. In [6], the vesicle binding response is 127% (inactive). The results for the inhibition in test [7], in [10] and in [14] were -13.3% (inactive), 3.03% (inactive) and 10% (inactive), respectively. In test [8], the superoxide response (% of plate) was 104% (inactive). In addition, the aptamer binding inhibition in [9] is -3% (inactive). In addition, the response in test [11] is 1.49% (inactive). Also, the binding (% of control) in test [12] is 103% (inactive). Also, the efflux inhibition (fraction of control) in test [13] is 0.56 (active). Also, the differentiation response in test [15] is -11.5% (inactive).

Turning to `COc1ccc(C=NCC2COc3ccccc3O2)cc1OC` (stereo not given), in test [1], the percent of DMSO control GFP was 103% (inactive). The GFP response vs DMSO in test [2] is 101% (inactive); in test [4], 90.3% (inactive). The percent response of DMSO control in test [3] is 98.8% (inactive). In addition, the GFP response, % of DMSO in test [5] is 95.5% (inactive). The compound further yielded a double positive events in [6] of 62.8%. Also, the vesicle binding response in test [6] is 187% (inactive). Besides, the inhibition – broadly, the drop in the measured response relative to a control, in per cent – in test [7] is 0.69% (inactive); in test [10] it was 17.1% (inactive); in test [14], 10% (inactive). Further, the superoxide response (% of plate) in test [8] is 104% (inactive). In addition, the aptamer binding inhibition in test [9] was -1% (inactive). For the same compound, in test [11], the response is -2.12% (inactive). Further, the binding (% of control) in test [12] was 107% (inactive). In test [13], the efflux inhibition (fraction of control) is 0.63 (active). Also, in test [15], the differentiation response was -5.05% (inactive).

With `O=c1nc2cccc3c2=c(/c1=C(\O)c1ccccc1)c1ccccc1c3=O`, the percent of DMSO control GFP in test [1] was 102% (inactive). For the same compound, the GFP response vs DMSO in test [2] is 102% (inactive); in test [4], 96.4% (inactive). The percent response of DMSO control in test [3] is 105% (inactive). Besides, the GFP response, % of DMSO in [5] was 99.3% (inactive). Besides, the double positive events in [6] was 47.4%. The vesicle binding response in test [6] is 175% (inactive). Besides, the inhibition is -23.6% (inactive) in test [7], 17.9% (inactive) in test [10] and 9% (inactive) in test [14]. Also, in test [8], the superoxide response (% of plate) is 99.9% (inactive). Moreover, the aptamer binding inhibition in test [9] is 8% (inactive). The response in [11] was 1.67% (inactive). The binding (% of control) in test [12] is 91% (inactive). Further, the efflux inhibition (fraction of control) in [13] was -0.16 (inactive). In addition, the differentiation response in test [15] is -6.66% (inactive).

Regarding `CC(=O)OCC(=O)[C@@]12OC(C)(C)O[C@@H]1C[C@H]1[C@@H]3C[C@H](F)C4=CC(=O)C=C[C@]4(C)[C@@]3(F)[C@@H](O)C[C@@]12C`, the percent of DMSO control GFP in test [1] is 104% (inactive). Further, the GFP response vs DMSO in test [2] was 107% (inactive); in test [4], 100% (inactive). Moreover, the percent response of DMSO control in [3] was 106% (inactive). Further, the GFP response, % of DMSO in [5] is 105% (inactive). This compound displayed a double positive events in [6] of 64.6%. Besides, in [6], the vesicle binding response was 212% (inactive). Besides, the inhibition is 3.49% (inactive) in [7], 2.71% (inactive) in test [10] and 8% (inactive) in test [14]. Moreover, the superoxide response (% of plate) in [8] is 94.7% (inactive). Further, in test [9], the aptamer binding inhibition is 0% (inactive). Also, the response in test [11] was 1.38% (inactive). Besides, the binding (% of control) in test [12] is 91.8% (inactive). The efflux inhibition (fraction of control) in test [13] is 0.03 (inactive). The differentiation response in [15] was 19.2% (inactive).

As for `CCOc1ccc(NC(=O)N[C@@H](CCSC)C(=O)OC)cc1`, the percent of DMSO control GFP in test [1] was 105% (inactive). For the same compound, the values for the GFP response vs DMSO in test [2] and in [4] were 106% (inactive) and 96.4% (inactive), respectively. Further, in [3], the percent response of DMSO control is 104% (inactive). The GFP response, % of DMSO in [5] was 105% (inactive). The double positive events in [6] amounted to 52.6%. Further, the vesicle binding response in [6] is 164% (inactive). For the same compound, the inhibition was 5.36% (inactive) in test [7], 5.32% (inactive) in test [10] and 6% (inactive) in [14]. Moreover, the superoxide response (% of plate) in test [8] was 117% (inactive). Also, in [9], the aptamer binding inhibition was 1% (inactive). Moreover, in test [11], the response was 4.65% (inactive). For the same compound, the binding (% of control) in [12] was 98.5% (inactive). Besides, the efflux inhibition (fraction of control) in test [13] was -0.47 (inactive). Further, in test [15], the differentiation response is 9.49% (inactive).
